# Experimental data published in PubChem BioAssay AID1672 (Johns Hopkins Ion Channel Center, 2009).
# In all, about 310,000 compounds went through this assay and about 2,600 (0.84%) were called active. Shown is part of a subset that was picked to be rich in actives. A number with no mark means an inactive call.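 How the source made its calls: active means fluorescence ratio B-score at or below minus 3 SD of library scores, with starting-brightness B-score within 2 SD (cut at about -4.2 in these data); inactive means the rest.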
# Biological target: Inward rectifier potassium channel 2 (Mus musculus) (UniProt P35561)
# Sequence (P35561 whole entry, looked up): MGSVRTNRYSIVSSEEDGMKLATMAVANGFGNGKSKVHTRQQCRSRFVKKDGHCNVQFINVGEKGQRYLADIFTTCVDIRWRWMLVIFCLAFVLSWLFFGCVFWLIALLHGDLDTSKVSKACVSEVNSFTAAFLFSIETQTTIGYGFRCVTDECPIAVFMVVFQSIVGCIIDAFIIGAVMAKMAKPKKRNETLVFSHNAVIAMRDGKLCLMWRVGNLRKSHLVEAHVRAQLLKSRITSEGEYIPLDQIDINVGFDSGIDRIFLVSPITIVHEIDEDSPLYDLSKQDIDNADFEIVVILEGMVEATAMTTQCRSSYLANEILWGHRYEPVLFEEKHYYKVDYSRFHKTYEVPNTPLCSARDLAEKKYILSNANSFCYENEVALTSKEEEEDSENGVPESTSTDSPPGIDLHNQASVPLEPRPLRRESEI
# Assay: blocks the mouse Kir2.1 inward-rectifier potassium channel (AID 1672);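 further: channel flux triggered by added potassium and thallium sulfate stimulus; B-score of peak minus minimum fluorescence over baseline after thallium stimulus; more negative B-score means stronger Kir2.1 block with less thallium influx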
# Settings: HEK293-Kir2.1, FluxOR thallium flux fluorescence; at 10 µM; active compounds read low
row,Structure (SMILES),B-score
1,Cc1cc2ccccn2c1C(C[N+](=O)[O-])c1c(F)cccc1Cl (stereo not given),-0.86
2,NCCc1c[nH]c2ccc(O)cc12,-0.71
3,CCN1CCN(c2nc3c(c(=O)[nH]2)CCC3)CC1,1.68
4,CC[C@H]1CC2CN3CCc4c([nH]c5ccccc45)C(C(=O)OC)(C2)C13 (stereo not given in full),-2.28
5,O=C(Cc1ccccc1[N+](=O)[O-])N1CCN(Cc2ccc3c(c2)OCO3)CC1,0.65
6,CN(c1ccccc1)c1ccc([N+](=O)[O-])c2nonc12,-1.89
7,COc1ccc2c(c1)[C@]13CCCCC1C(C2)N(C)CC3 (stereo not given in full),-0.18
8,CCOc1cccc(=NC2CCCCC2)c2c(C)[nH]c(C)c12,-6.51 (active)
9,COC(=O)C1=C(c2cc3ccccc3o2)C[C@@H]2CC[C@H]1N2C(=O)NC1CCCCC1,-0.65
10,COc1cccc(N2C(=O)NC(=O)/C(=C\c3cn(C)c4ccccc34)C2=O)c1,0.09
11,CCN1C(=O)C(=Cc2c(C)n(CC(=O)NCC3CCCO3)c3ccccc23)C(=O)N(CC)C1=S (stereo not given),1.19
12,O=c1c2ccccc2nc(/C=C/c2ccco2)n1-c1ccccc1O,-0.02
13,COC(=O)N(c1ccc(OC)cc1)P1(=S)OCCC(C)O1 (stereo not given),-0.02
14,Oc1cc2c(cc1CN1CCN(c3ccccc3)CC1)OCO2,-0.91
15,CCOc1ccc(-c2cc(C)[n+](CCN(CC)CC)c(-c3ccc(OCC)cc3)c2)cc1,-4.58 (active)
16,COc1ccc(C2NCc3ccc4c(c3-n3cccc32)OCO4)cc1OC (stereo not given),-0.31
17,COc1ccc2c(c1O)-c1cccc3c1[C@@H](C2)N(C)CC3,-0.89
18,c1ccc(CCN2CCC3(CC2)OCCO3)cc1,1.88
19,CCCCCn1c(=O)c(C(=O)NCc2ccccc2)c(O)c2ccccc21,1.46
20,Cc1ccc(S(=O)(=O)N(C)c2ccc(C(=O)NCC3(N(C)C)CCCCC3)cc2)cc1,0.21
21,COc1ccc(CNCCc2c[nH]c3ccccc23)cc1OC,0.17
22,C/C(=N/O)c1ccc2ccc3ccccc3c2c1,-0.33
23,CCC(C)n1c(O)c(/C=N/Nc2nc3c(c(=O)n(C)c(=O)n3C)n2C)c(=O)[nH]c1=S (stereo not given),1.97
24,COc1ccccc1C1=NCc2nnc(CSC)n2-c2ccc(Cl)cc21,0.29
25,CCN(CC)C(=O)c1ccc(NC(=O)c2sccc2-c2ccccc2)cc1,0.02

row,Structure (SMILES),B-score
1,COC(=O)C1=C(c2ccccc2)C[C@@H]2CC[C@H]1N2C(=O)N1CCCCC1,-0.79
2,O=C1N=c2ccccc2=C/C1=C\c1c(O)[nH]c(=S)[nH]c1=O,0.39
3,Cc1nn(-c2ccccc2)c(C)c1NC(=O)COC(=O)Cc1ccccc1,-0.02
4,COc1ccc(CNCCc2ccc3c(c2)OCO3)c(OC)c1OC,0.87
5,CN(C)CCN(CC1CCCN(Cc2ccccc2F)C1)C(=O)Cc1ccc(F)c(F)c1 (stereo not given),-0.57
6,COC(=O)C1=C(c2cc3ccccc3s2)C[C@@H]2CC[C@H]1N2C(=O)NCCO,-0.7
7,COC(=O)C1=C(c2cc3ccccc3s2)C[C@@H]2CC[C@H]1N2C(=O)NC(C)C,-1.96
8,COc1ccc(N2C(=O)/C(=C/c3ccco3)C(=O)NC2=S)cc1,-1
9,Cc1ccc(C2CN(C)CC2C(=O)c2ccc(F)cc2)cc1 (stereo not given),-2.69
10,Cc1nc2ccccn2c1P(=S)(N1CCCCC1)N1CCCCC1,-5.35 (active)
11,O=C(Cc1ccccc1)N1CCN(C2CCCCCC2)CC1,-1.16
12,C=CC12CN(C)[C@@H]3C4CO[C@H](C[C@H]41)[C@]1(C(=O)Nc4ccccc41)[C@@H]32 (stereo not given in full),-0.31
13,Clc1ccc2nc3c(c(-c4ccccc4)c2c1)CNCC3,-7.18 (active)
14,Fc1ccc(N2CCN(Cc3ccc4c(c3)OCO4)CC2)cc1,-6.26 (active)
15,CCOC(=O)C1(CCc2ccccc2)CCN(Cc2ccco2)CC1,-2.11
16,CNCC(O)c1cc(F)c(OCc2ccccc2)c(OCc2ccccc2)c1F (stereo not given),-10.4 (active)
17,CCCCCCCCCCCCn1ccc(=N)cc1,-13 (active)
18,COc1ccc(C(=O)CC2C(=O)N(C)C(=O)N(C)C2=O)cc1,0.17
19,COc1ccc(Br)cc1CNCCc1cccc(Cl)c1,-10.4 (active)
20,CCCCn1c(=O)c(C(=O)Nc2ccccc2Cl)c(O)c2ccccc21,-1.32
21,CC(c1ccccc1)(c1ccccc1)c1ccncc1,-4.28 (active)
22,c1ccc(C2NCc3ccccc3-n3cccc32)cc1 (stereo not given),-6.08 (active)
23,O=C(C1CC(=O)N(C2CCCC2)C1)N1CCC2(CC1)OCCO2 (stereo not given),0.05
24,COC(=O)C1=C(c2cc3ccccc3s2)C[C@@H]2CC[C@H]1N2C(=O)NCc1cccc2ccccc12,2.94
25,COC(=O)C1=C(c2ccccc2)C[C@@H]2CC[C@H]1N2C(=O)NCc1ccco1,-0.88
